Unmarked numbers belong to inactive results. The rule behind the calls is not given here.

The subject of the experiment is Aerobactin synthetase IucA (Klebsiella pneumoniae hvKP1). The experiment is described as follows: IucA enzyme inhibition, primary screen, biochemical, Spectrum library (AID 1346200).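 Note: 100% = wells without compound and 0% = wells lacking enzyme.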 The note with it: malachite green pyrophosphate, A620, at 8 µM, active compounds read low.
Consider `CC1(C)O[C@H]2[C@H](O)C[C@](O)(C(N)=O)C[C@H]2O1`, for which the activity remaining was 109%.

For `COc1ccc(NS(=O)(=O)c2ccc(N)cc2)nn1`, the activity remaining is 111%.

As for `COc1cc(O)cc(/C=C/c2ccccc2)c1`, the activity remaining was 104%.

Turning to `CC(C)Oc1ccc2c(=O)cc(-c3ccccc3)oc2c1`, the activity remaining is 114%.

In the case of `O=C1c2ccccc2C(=O)C1c1ccccc1`, the activity remaining is 121%.

On to `CC(=O)N=c1sc(S(N)(=O)=O)nn1C`, for which the activity remaining was 86.3%.

In the case of `O[N+]1=CC=CCC1=S.On1ccccc1=S.[Zn]`, the activity remaining was 92.5%.

Take `CN(C)CC/C=C1\c2ccccc2Sc2ccc(Cl)cc21`: the activity remaining is 110%.

For the molecule `CC1(C)O[C@@H]2CC3C4C[C@H](F)C5=CC(=O)CC[C@]5(C)C4[C@@H](O)C[C@]3(C)[C@]2(C(=O)CO)O1` (some centres undefined), the activity remaining is 118%.

Regarding `C/C=C(\C)C(=O)O[C@@H]1c2c(ccc3ccc(=O)oc23)OC(C)(C)[C@@H]1OC(C)=O`, the activity remaining is 87%.

Turning to `NC(=NCCCCCCN=C(N)/N=C(\N)Nc1ccc(Cl)cc1)/N=C(\N)Nc1ccc(Cl)cc1`, the activity remaining is 95.5%.

Turning to `CC(=O)OCC(=O)[C@@]1(O)CCC2C3CCC4=CC(=O)CC[C@]4(C)C3[C@@H](O)C[C@@]21C` (some centres undefined), the activity remaining was 85.9%.

Turning to `NS(=O)(=O)c1cc2c(cc1C(F)(F)F)NCNS2(=O)=O`, the activity remaining is 107%.

In the case of `O=C(O)c1ccccc1Nc1cccc(C(F)(F)F)c1`, the activity remaining is 116%.

On to `O=C(O)[C@H]1/C(=C/CO)O[C@@H]2CC(=O)N21`, for which the activity remaining is 112%.

For the molecule `CCC(=O)OCC(=O)C1(OC(=O)CC)C(C)CC2C3CCC4=CC(=O)C=CC4(C)C3(Cl)C(O)CC21C` (centres undefined), the activity remaining was 119%.

Take `C[C@@H]1O[C@@H](O[C@H]2[C@@H](Oc3cc(O)c4c(c3)O[C@H](c3ccc(O)cc3)CC4=O)O[C@H](CO)[C@@H](O)[C@@H]2O)[C@H](O)[C@H](O)[C@H]1O`: the activity remaining was 117%.

`CCN(CC)C(C)CN1c2ccccc2Sc2ccccc21` (centres undefined): the activity remaining was 109%.

Regarding `O=C(CC(=O)c1ccccc1)c1ccccc1`, the activity remaining was 101%.

Take `Nc1ccc(S(N)(=O)=O)cc1`: the activity remaining was 116%.

For `CC[C@]1(O)CC2CN(CCc3c([nH]c4ccccc34)[C@@](C(=O)OC)(c3cc4c(cc3OC)N(C)[C@H]3[C@@](O)(C(=O)OC)[C@H](OC(C)=O)[C@]5(CC)C=CCN6CC[C@]43[C@@H]65)C2)C1` (some centres undefined), the activity remaining is 126%.

In the case of `COc1cc(/C=C/C(=O)O)cc(OC)c1OC`, the activity remaining is 111%.

Consider `CCOC(=O)NNc1nncc2ccccc12`, for which the activity remaining was 118%.

In the case of `COc1cc(OC)c2ccc(=O)oc2c1`, the activity remaining was 112%.

For the molecule `C=C(C)[C@H]1CC=C(C(=O)O)CC1`, the activity remaining is 120%.

Consider `C/C=C\C1=C(C(=O)O)N2C(=O)C(NC(=O)C(N)c3ccc(O)cc3)C2SC1` (centres undefined), for which the activity remaining is 115%.

As for `CCOC(=O)C1=C(O)C(=O)N(Cc2ccccc2)C1`, the activity remaining is 96.2%.

Consider `COc1ccc(-c2cc(=O)c3c(OC)c(OC)c(OC)c(OC)c3o2)cc1`, for which the activity remaining was 121%.

Take `CNCC[C@H](Oc1cccc2ccccc12)c1cccs1`: the activity remaining is 114%.
